We go through eight compounds from PubChem BioAssay (NCI).

Test systems include DU-145 prostate; K-562 leukemia; MALME-3M melanoma; MDA-MB-231 breast; RXF 393 renal; SF-268 CNS; SF-295 CNS; SF-539 CNS; UACC-257 melanoma; M14 melanoma; HCT-15 colon; HT29 colon; SNB-75 CNS; SNB-19 CNS; U251 CNS; PC-3 prostate; SK-MEL-5 melanoma; UACC-62 melanoma; LOX IMVI melanoma; SK-MEL-28 melanoma.
What all share (assay): NCI-60 one-dose screen, 48 h (100 = growth as untreated, 0 = no growth, -100 = all killed)
What all share (settings): 10 µM unless noted

This is part of a sample that, as a whole, favours compounds with a hit. Of some 83,000 tested, about 20% had one in any assay.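 Assay: single dose, 48 h. Readout: percent growth (0 = no net growth; negative = cell death). Active: <10.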 A number with no mark means an inactive call. The source made the active and inactive calls.

Consider `C#Cc1c2c(c(OC)c3c1OCO3)[C@H]([C@H]1OC(=O)c3c1ccc(OC)c3OC)N(C)CC2`, for which the growth with DU-145 prostate is 95.1%; in the experiment with K-562 leukemia, 31.2%; in the experiment on MALME-3M melanoma it was 69.9%; in the experiment on MDA-MB-231 breast it was 87.5%; in the experiment with RXF 393 renal, 92.3%; in the experiment with SF-268 CNS it was 90.4%. In addition, the growth in the experiment on SF-295 CNS was 77.7%; in the experiment with SF-539 CNS, 96.3%; with UACC-257 melanoma it was 82.8%; in the experiment on M14 melanoma, 71.4%; in the experiment on HCT-15 colon, 60.7%; in the experiment on HT29 colon, 60.7%. Besides, the growth was 85.8% in the experiment with SNB-75 CNS; 92.7% in the experiment with SNB-19 CNS; 87.9% in the experiment on U251 CNS; 76.5% in the experiment on PC-3 prostate; 93.4% in the experiment on SK-MEL-5 melanoma; 75.6% in the experiment on UACC-62 melanoma. The growth in the experiment with LOX IMVI melanoma was 79.7%; with SK-MEL-28 melanoma it was 95.1%.

On to `Cn1cc(C(=O)c2nc(-c3c[nH]c4ccccc34)no2)c2cc(F)ccc21`, for which the growth in the experiment on DU-145 prostate is 72.5%; with K-562 leukemia, 16.7%; in the experiment with MALME-3M melanoma, 37.3%; in the experiment on MDA-MB-231 breast, 57.1%; with RXF 393 renal, 89.9%; in the experiment on SF-268 CNS it was 54.9%. Moreover, the growth with SF-295 CNS is 20.7%; in the experiment on SF-539 CNS it was 30%; in the experiment on UACC-257 melanoma, 51.2%; in the experiment on M14 melanoma it was 33%; in the experiment on HCT-15 colon, 33.2%; in the experiment with HT29 colon, 8.8% (active). The growth was 27.4% in the experiment on SNB-75 CNS; 38.8% with SNB-19 CNS; 28.5% with U251 CNS; 41.9% in the experiment on PC-3 prostate; 25.3% with SK-MEL-5 melanoma; 31.7% in the experiment on UACC-62 melanoma. For the same compound, the growth with LOX IMVI melanoma was 39.5%; in the experiment with SK-MEL-28 melanoma, 64.6%.

With `Nc1ncnc2c1N=C(c1ccc(Br)cc1)CC(c1cccc(Nc3ccnc4cc(C(F)(F)F)ccc34)c1)N2` (stereo not given), the growth was 85.6% in the experiment with DU-145 prostate; 23% in the experiment on K-562 leukemia; 76.8% with MALME-3M melanoma; 55.9% with MDA-MB-231 breast; 38.5% in the experiment on RXF 393 renal; 55.5% in the experiment with SF-268 CNS. Further, the growth is 52.2% with SF-295 CNS; 70.8% with SF-539 CNS; 66.6% with UACC-257 melanoma; 60.1% in the experiment on M14 melanoma; 27.2% in the experiment with HCT-15 colon; 26.4% with HT29 colon. The growth with SNB-75 CNS is 66.2%; in the experiment with SNB-19 CNS it was 70.6%; with U251 CNS, 51%; in the experiment on PC-3 prostate, 39%; in the experiment with SK-MEL-5 melanoma, 49.5%; in the experiment on UACC-62 melanoma, 74.3%. Further, the growth with LOX IMVI melanoma is 63.3%; in the experiment with SK-MEL-28 melanoma, 72.2%.

With `COc1ccc(-c2cc(-c3ccc(Cl)cc3)c(C#N)c(=O)n2Cc2ccc(C(=O)Nc3ccccc3N)cc2)cc1`, the growth with DU-145 prostate was 101%; with K-562 leukemia, 46.2%; with MALME-3M melanoma, 74.1%; in the experiment with MDA-MB-231 breast it was 67.2%; with RXF 393 renal, 54.5%; in the experiment on SF-268 CNS, 73.4%. The growth in the experiment on SF-295 CNS was 61.1%; in the experiment on SF-539 CNS it was 74%; with UACC-257 melanoma, 105%; in the experiment with M14 melanoma it was 81.5%; with HCT-15 colon, 68.2%; with HT29 colon, 107%. For the same compound, the growth in the experiment with SNB-75 CNS was 55.9%; in the experiment on SNB-19 CNS, 80.2%; with U251 CNS, 88.7%; with PC-3 prostate it was 79.6%; with SK-MEL-5 melanoma, 80.9%; in the experiment with UACC-62 melanoma it was 49.5%. Moreover, the results for the growth in the experiment on LOX IMVI melanoma and in the experiment with SK-MEL-28 melanoma were 69.3% and 70%, respectively.

Consider `Cc1ccccc1/C=C/C(=O)c1cccc(OCCCCOc2cccc(C(=O)/C=C/c3ccccc3C)c2)c1`, for which the growth with DU-145 prostate was 98%; in the experiment on K-562 leukemia, 97.1%; with MALME-3M melanoma, 96.9%; with MDA-MB-231 breast it was 95%; in the experiment on RXF 393 renal, 98.6%; in the experiment on SF-268 CNS, 102%. Moreover, the growth in the experiment with SF-295 CNS is 97.7%; in the experiment on SF-539 CNS, 105%; in the experiment with UACC-257 melanoma, 92.2%; in the experiment on M14 melanoma, 97.9%; in the experiment on HCT-15 colon it was 84.6%; in the experiment with HT29 colon it was 86.8%. Further, the growth was 90.9% in the experiment with SNB-75 CNS; 93.5% in the experiment on SNB-19 CNS; 93% in the experiment on U251 CNS; 100% in the experiment with PC-3 prostate; 101% in the experiment on SK-MEL-5 melanoma; 74.8% in the experiment with UACC-62 melanoma. Besides, the growth in the experiment on LOX IMVI melanoma is 95.9%; with SK-MEL-28 melanoma it was 95.2%.

Take `O=C(COc1ccc(-c2nc3cc(Cl)c(Cl)cc3[nH]2)cc1)N=Nc1c(O)[nH]c2ccc(Cl)cc12`: the growth in the experiment with DU-145 prostate is 74.6%; in the experiment with K-562 leukemia, 5.55% (active); in the experiment on MALME-3M melanoma, 49.5%; in the experiment on MDA-MB-231 breast, 76.8%; in the experiment on RXF 393 renal, 77.6%; in the experiment on SF-268 CNS it was 89.4%. Further, the growth was 74.8% with SF-295 CNS; 84.2% in the experiment with SF-539 CNS; 105% with UACC-257 melanoma; 66.5% in the experiment on M14 melanoma; 80.3% in the experiment on HCT-15 colon; 33.4% with HT29 colon. The growth in the experiment on SNB-75 CNS is 68.5%; in the experiment with SNB-19 CNS, 56.7%; in the experiment on U251 CNS, 34.2%; in the experiment with PC-3 prostate, 61.2%; with SK-MEL-5 melanoma it was 85.6%; in the experiment on UACC-62 melanoma, 91.6%. Moreover, the growth was 60.8% in the experiment on LOX IMVI melanoma and 73.7% in the experiment with SK-MEL-28 melanoma.

For `CCOC(=O)c1c(NC(=O)c2cccc(C(F)(F)F)c2)sc2c(CN(C)C)c(O)ccc12`, the growth in the experiment on DU-145 prostate is 72.5%; in the experiment on K-562 leukemia, 2.41% (active); in the experiment with MALME-3M melanoma, -38.5% (active); with MDA-MB-231 breast it was 58.9%; in the experiment with RXF 393 renal it was 38.4%; in the experiment with SF-268 CNS it was 84.7%. The growth is 96.2% with SF-295 CNS; 49.3% with SF-539 CNS; -10.5% (active) in the experiment on UACC-257 melanoma; -57.8% (active) with M14 melanoma; 10.6% in the experiment on HCT-15 colon; 13.5% in the experiment on HT29 colon. Besides, the growth in the experiment with SNB-75 CNS was 83%; in the experiment on SNB-19 CNS, 88.4%; in the experiment on U251 CNS, 16.5%; with PC-3 prostate it was 60.3%; in the experiment on SK-MEL-5 melanoma, 93.6%; in the experiment with UACC-62 melanoma, 102%. In addition, the growth in the experiment on LOX IMVI melanoma was 16.5%; in the experiment with SK-MEL-28 melanoma it was 17%.

Consider `C#COc1cccc(Nc2c(C#N)cnc3ncc(NC(=O)CCl)cc23)c1`, for which the growth is 33.2% [6.25 µM] with DU-145 prostate; 6.93% [6.25 µM] (active) in the experiment on K-562 leukemia; 76.9% [6.25 µM] in the experiment on MALME-3M melanoma; 20.9% [6.25 µM] with MDA-MB-231 breast; 54% [6.25 µM] in the experiment on RXF 393 renal; 6.32% [6.25 µM] (active) in the experiment with SF-268 CNS. Also, the growth with SF-295 CNS is 42.1% [6.25 µM]; with SF-539 CNS it was -7.95% [6.25 µM] (active); in the experiment with UACC-257 melanoma it was 47.1% [6.25 µM]; in the experiment on M14 melanoma, 41.2% [6.25 µM]; in the experiment on HCT-15 colon it was 22.8% [6.25 µM]; in the experiment on HT29 colon, 3.12% [6.25 µM] (active). In addition, the growth is 54.2% [6.25 µM] with SNB-75 CNS; 11% [6.25 µM] with SNB-19 CNS; -42.8% [6.25 µM] (active) in the experiment with U251 CNS; 19.6% [6.25 µM] in the experiment on PC-3 prostate; 47.7% [6.25 µM] in the experiment on SK-MEL-5 melanoma; 37.5% [6.25 µM] with UACC-62 melanoma. The growth in the experiment on LOX IMVI melanoma was -2.95% [6.25 µM] (active); in the experiment on SK-MEL-28 melanoma, 50.8% [6.25 µM].
